Experimental data from publication PMC9838217, “Structure of SALL4 zinc finger domain reveals link between AT-rich DNA binding and Okihiro syndrome”.
Numbering of substitutions follows the chain as printed.

What was measured:
[1] = biological target: T1, SALL4 ZFC4 R900W (HT-SELEX) (Mus musculus, UniProt Q8BX22 870-940, R900W); experiment: HT-SELEX; high values mean tight binding; details: protein: recombinant; vector His6-GST; dsDNA, one strand shown
T1 sequence: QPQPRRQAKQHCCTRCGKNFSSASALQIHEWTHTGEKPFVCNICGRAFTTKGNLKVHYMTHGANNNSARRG
Summary of the method: (§1)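 Purified recombinant mouse SALL4 zinc finger cluster 4 (residues 870–940, 1 µg) was incubated with library DNA (1.5 µg first cycle, 200 ng later) in 100 µl buffer (10 mM Tris–HCl pH 7.5, 50 mM NaCl, poly(dI-dC), DTT) for 10 min at room temperature. Ni2+ bead-captured complexes were washed, PCR-amplified and reselected for up to 6 cycles, in triplicate, then MiSeq-sequenced and scanned for 6-mers. Binding signal is each canonical k-mer's read fraction as fold change versus the initial random library.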

[2] = biological target: T2, SALL4 ZFC4 G921D (HT-SELEX) (Mus musculus, UniProt Q8BX22 870-940, G921D); experiment: HT-SELEX; high values mean tight binding; details: protein: recombinant; vector His6-GST; dsDNA, one strand shown
T2 sequence: T1 sequence with W31R, G52D
Summary of the method: as §1

Row | Sequence | binding signal [1] | binding signal [2]
1 | GCAGAC | 0.369 ± 0.0281 fold-change vs cycle 0 | 0.48 ± 0.0825 fold-change vs cycle 0
2 | CCCGGA | 0.231 ± 0.0171 fold-change vs cycle 0 | 0.334 ± 0.0568 fold-change vs cycle 0
3 | CTCCGC | 0.169 ± 0.0169 fold-change vs cycle 0 | 0.271 ± 0.0458 fold-change vs cycle 0
4 | ACGCGG | 0.111 ± 0.0165 fold-change vs cycle 0 | 0.205 ± 0.0613 fold-change vs cycle 0
5 | GGGCCA | 0.129 ± 0.0234 fold-change vs cycle 0 | 0.254 ± 0.0851 fold-change vs cycle 0
6 | CGCCTA | 0.26 ± 0.0104 fold-change vs cycle 0 | 0.413 ± 0.0625 fold-change vs cycle 0
7 | CGGCAC | 0.0866 ± 0.0073 fold-change vs cycle 0 | 0.207 ± 0.0784 fold-change vs cycle 0
8 | ACGGGG | 0.257 ± 0.00971 fold-change vs cycle 0 | 0.37 ± 0.0678 fold-change vs cycle 0
9 | CGACGA | 0.288 ± 0.00345 fold-change vs cycle 0 | 0.415 ± 0.0734 fold-change vs cycle 0
10 | CGACCG | 0.146 ± 0.0139 fold-change vs cycle 0 | 0.263 ± 0.0799 fold-change vs cycle 0
11 | CACGCC | 0.137 ± 0.0218 fold-change vs cycle 0 | 0.251 ± 0.0597 fold-change vs cycle 0
12 | AGGCGC | 0.0722 ± 0.0162 fold-change vs cycle 0 | 0.185 ± 0.0792 fold-change vs cycle 0
13 | CTCGCC | 0.139 ± 0.00418 fold-change vs cycle 0 | 0.273 ± 0.0725 fold-change vs cycle 0
